Measured values reported in PubChem BioAssay (Tox21).
Values without a mark were called inactive. Results filed as inconclusive are left out. Entries that show only a call come without a potency. Activity calls are given as the source filed them. Unless noted, calls come from the whole dose curve.

Assays:
[1] = Nuclear factor erythroid 2-related factor 2/antioxidant responsive element (Nrf2/ARE) small molecule agonists: qHTS cell viability counter screen in human keratinocytes (AID 1919968; active = well fitted curve in the direction sought with a large enough effect in the repeat runs; an effect the other way counts as inactive or inconclusive; note: nearly all actives have a fitted effect of over 55% in size; note: potency is the fitted concentration of half-maximal effect)
Summary of the method: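 KeratinoSens cells (HaCaT keratinocytes stably carrying an ARE-luciferase reporter) were seeded at 1,500 cells/well and rested 5 h at 37 C/5% CO2. They were then exposed to compounds in DMSO for 23 h. Viability was read by CellTiter-Fluor fluorescence after 1 h.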

[2] = Nuclear factor erythroid 2-related factor 2/antioxidant responsive element (Nrf2/ARE) small molecule agonists: luciferase reporter gene qHTS assay in human keratinocytes (AID 1919969); note: nearly all actives have a fitted effect of over 35% in size; note: potency is the fitted concentration of half-maximal effect
[3] = target: Gonadotropin-releasing hormone receptor (Homo sapiens) (UniProt P30968); test: Human gonadotropin-releasing hormone receptor (GnRHR) small molecule agonists, calcium flux assay in GnRHR-HEK293 cells (AID 1920063); note: nearly all actives have a fitted effect of over 35% in size
Chain of Gonadotropin-releasing hormone receptor (Homo sapiens) (P30968 whole entry, looked up): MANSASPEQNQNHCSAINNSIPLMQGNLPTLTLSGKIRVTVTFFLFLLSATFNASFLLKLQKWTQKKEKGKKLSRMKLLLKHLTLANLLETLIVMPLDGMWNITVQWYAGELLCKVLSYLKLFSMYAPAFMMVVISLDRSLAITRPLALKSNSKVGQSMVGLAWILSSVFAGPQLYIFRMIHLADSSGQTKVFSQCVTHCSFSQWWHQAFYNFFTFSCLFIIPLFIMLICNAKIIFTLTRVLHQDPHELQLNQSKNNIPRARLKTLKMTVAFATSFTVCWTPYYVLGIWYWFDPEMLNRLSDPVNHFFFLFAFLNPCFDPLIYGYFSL
Summary of the method: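 HEK293 cells stably expressing human GnRHR were plated 18 h at 37 °C, loaded with calcium dye 1 h at 37 °C, then given compound in agonist mode; fluorescence (Ex/Em 480/540) read kinetically for 3 min at 1 s intervals.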

[4] = target: KiSS-1 receptor (Homo sapiens) (UniProt Q969F8); test: Human kisspeptin (KISS1R) small molecule agonists, calcium flux assay in KISS1R-HEK293 cells (AID 1920064; active = well fitted curve in the direction sought with a large enough effect in the repeat runs; an effect the other way counts as inactive or inconclusive)
Chain of KiSS-1 receptor (Homo sapiens) (Q969F8 whole entry, looked up): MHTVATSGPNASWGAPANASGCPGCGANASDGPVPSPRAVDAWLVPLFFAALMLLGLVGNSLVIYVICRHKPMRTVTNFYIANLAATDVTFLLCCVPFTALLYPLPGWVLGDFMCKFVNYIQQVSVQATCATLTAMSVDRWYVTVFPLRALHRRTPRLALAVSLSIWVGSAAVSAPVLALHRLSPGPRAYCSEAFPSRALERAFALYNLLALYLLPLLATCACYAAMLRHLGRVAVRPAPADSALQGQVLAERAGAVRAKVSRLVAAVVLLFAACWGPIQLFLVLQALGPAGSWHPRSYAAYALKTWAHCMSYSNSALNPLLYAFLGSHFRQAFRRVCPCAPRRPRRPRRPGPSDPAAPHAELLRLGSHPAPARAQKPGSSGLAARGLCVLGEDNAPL
Summary of the method: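 HEK293 cells stably expressing human KISS1R were plated 18 h at 37 °C, loaded with calcium dye for 1 h at 37 °C, then given compound by pin tool. Fluorescence (Ex/Em 480/540) was read kinetically for 3 min.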

[5] = p53 small molecule agonists, cell-based qHTS assay with rat liver microsomes (AID 1963578)
Summary of the method: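 Fluorescence from a beta-lactamase reporter under a p53 response element was measured after cells had been incubated 16 h at 37 C with test compound and rat liver microsomes plus NADPH (0.5 mg/mL final each).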

[6] = p53 small molecule agonists, cell-based qHTS assay with human liver microsomes: qHTS cell viability counter screen (AID 1963579); note: nearly all actives have a fitted effect of over 45% in size
Summary of the method: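 Seed p53RE-bla cells at 4,000 per well; incubate 5 h at 37 C; add compound, human liver microsomes and NADPH; incubate 16 h at 37 C; add CellTiter-Glo; after 30 min at room temperature, read luminescence.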

[7] = p53 small molecule agonists, cell-based qHTS assay with rat liver microsomes: qHTS cell viability counter screen (AID 1963580); note: nearly all actives have a fitted effect of over 45% in size
Summary of the method: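 Intracellular ATP, by CellTiter-Glo luminescence, defines viability. HCT-116 p53RE-bla cells, 4,000 per well, were compound-treated in the presence of rat liver microsomes and NADPH for 16 h at 37 C.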

[8] = p53 small molecule agonists, cell-based qHTS assay: qHTS cell viability counter screen (AID 1963581); note: nearly all actives have a fitted effect of over 45% in size
Summary of the method: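 p53RE-bla HCT-116 cells were exposed to compounds for 16 h at 37 C; after the beta-lactamase FRET read in the same wells, CellTiter-Glo was added and luminescence (intracellular ATP) read after 30 min at room temperature.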

[9] = p53 small molecule agonists, cell-based qHTS assay (AID 1963582; active = well fitted activation curve with a large enough effect in the signal ratio in the repeat runs, not every such curve was filed as active; the % refers to the signal ratio)
Summary of the method: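 p53RE-bla beta-lactamase reporter cells rested 5 h at 37 C/5% CO2, then received compounds in DMSO by pin transfer and were incubated 16 h at 37 C. LiveBLAzer B/G FRET substrate was loaded for 2 h at room temperature before fluorescence reading.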

[10] = target: 5-hydroxytryptamine receptor 2A (Homo sapiens) (UniProt P28223); test: 5-hydroxytryptamine receptor 2A (HTR2A) small molecule agonists, cell-based qHTS assay (AID 1963587); note: nearly all actives have a fitted effect of over 30% in size
Chain of 5-hydroxytryptamine receptor 2A (Homo sapiens) (P28223 whole entry, looked up): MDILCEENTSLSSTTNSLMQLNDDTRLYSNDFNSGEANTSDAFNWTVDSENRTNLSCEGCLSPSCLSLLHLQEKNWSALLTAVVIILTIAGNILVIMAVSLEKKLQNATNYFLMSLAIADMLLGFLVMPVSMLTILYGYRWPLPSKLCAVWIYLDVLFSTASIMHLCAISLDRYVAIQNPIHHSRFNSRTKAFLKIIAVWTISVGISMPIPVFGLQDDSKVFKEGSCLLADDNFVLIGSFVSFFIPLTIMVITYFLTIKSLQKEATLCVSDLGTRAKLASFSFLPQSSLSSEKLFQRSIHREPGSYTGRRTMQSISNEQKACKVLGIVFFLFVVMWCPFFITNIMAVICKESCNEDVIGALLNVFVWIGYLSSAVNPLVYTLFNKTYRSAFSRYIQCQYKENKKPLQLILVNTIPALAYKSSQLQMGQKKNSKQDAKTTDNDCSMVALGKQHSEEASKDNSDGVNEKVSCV
Summary of the method: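 Kinetic calcium-flux fluorescence (2 min, 1 sec intervals) after compound addition in agonist mode. HTR2A-CHO cells were cultured 18 h, then dye-loaded 1 h at 37 C.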

[11] = target: Muscarinic acetylcholine receptor M1 (Homo sapiens) (UniProt P11229); test: Cholinergic receptor muscarinic 1 (CHRM1) small molecule antagonists, cell-based qHTS assay (AID 1963588); note: nearly all actives have a fitted effect of over 40% in size
Chain of Muscarinic acetylcholine receptor M1 (Homo sapiens) (P11229 whole entry, looked up): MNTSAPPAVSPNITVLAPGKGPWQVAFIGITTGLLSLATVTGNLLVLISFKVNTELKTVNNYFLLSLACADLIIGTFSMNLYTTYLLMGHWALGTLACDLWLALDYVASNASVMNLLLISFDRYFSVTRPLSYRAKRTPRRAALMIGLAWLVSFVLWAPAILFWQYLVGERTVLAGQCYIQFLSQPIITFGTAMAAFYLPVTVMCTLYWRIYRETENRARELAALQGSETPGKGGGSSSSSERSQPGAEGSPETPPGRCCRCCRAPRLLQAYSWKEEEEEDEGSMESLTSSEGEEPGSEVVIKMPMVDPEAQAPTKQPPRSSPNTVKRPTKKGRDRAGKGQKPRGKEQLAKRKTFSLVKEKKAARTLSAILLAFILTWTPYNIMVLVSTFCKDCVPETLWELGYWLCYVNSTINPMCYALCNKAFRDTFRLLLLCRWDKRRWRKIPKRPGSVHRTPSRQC
Summary of the method: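 CHRM1-CHO calcium-flux assay, antagonist mode. Cells were seeded 18 h, dye-loaded 1 h at 37 C and given compound for 5 min at RT, then acetylcholine was added at 50nM. FDSS fluorescence was read 3 min; 15 concentrations, three runs.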

[12] = target: Muscarinic acetylcholine receptor M1 (Homo sapiens) (UniProt P11229); test: Cholinergic receptor muscarinic 1 (CHRM1) small molecule agonists, cell-based qHTS assay (AID 1963589); note: nearly all actives have a fitted effect of over 35% in size
Summary of the method: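 CHO cells stably expressing human CHRM1, seeded 18 h at 37 C/5% CO2, dye-loaded 1 h at 37 C, then given compound in agonist mode; intracellular calcium fluorescence read kinetically at 1 s intervals. Fifteen concentrations, three independent runs.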

[13] = cAMP Responsive Elements (CRE) small molecule agonists, cell-based qHTS assay (AID 1963590)
Summary of the method: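 CRE-bla HEK 293T cells in DMEM with 10% dialyzed FBS, NEAA, pyruvate and 25 mM HEPES were plated 18 h at 37 C/5% CO2, then exposed to compounds in DMSO for 3 h before LiveBLAzer B/G FRET substrate addition.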

[14] = cAMP Responsive Elements (CRE) small molecule antagonists, cell-based qHTS assay (AID 1963591; active = well fitted inhibition curve with a large enough effect in the signal ratio in the repeat runs, not every such curve was filed as active; the % refers to the signal ratio)
Summary of the method: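 CRE-bla HEK293T cells were plated 18 h at 37 °C/5% CO2, pinned with compound in DMSO, then stimulated with NKH477 at 0.25 uM final for 3 h. LiveBLAzer B/G FRET substrate was added and plates incubated 2 h at room temperature.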

[15] = target: Beta-2 adrenergic receptor (Homo sapiens) (UniProt P07550); test: Adrenergic beta2 receptor (ADRB2) small molecule antagonists, cell-based qHTS assay (AID 1963592); note: series mostly up to about 92 µM; nearly all actives have a fitted effect of over 50% in size
Chain of Beta-2 adrenergic receptor (Homo sapiens) (P07550 whole entry, looked up): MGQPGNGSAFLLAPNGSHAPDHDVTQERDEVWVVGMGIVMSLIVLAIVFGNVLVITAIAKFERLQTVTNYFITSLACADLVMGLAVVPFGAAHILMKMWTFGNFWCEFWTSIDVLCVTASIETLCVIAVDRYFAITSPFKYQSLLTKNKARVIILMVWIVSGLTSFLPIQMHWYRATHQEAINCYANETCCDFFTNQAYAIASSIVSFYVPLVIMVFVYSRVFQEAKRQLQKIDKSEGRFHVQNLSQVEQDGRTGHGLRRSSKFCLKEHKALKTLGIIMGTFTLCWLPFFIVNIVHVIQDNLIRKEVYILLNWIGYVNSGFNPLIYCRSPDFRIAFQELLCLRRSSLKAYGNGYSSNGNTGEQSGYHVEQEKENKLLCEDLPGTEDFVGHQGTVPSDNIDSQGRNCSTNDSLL
Summary of the method: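 Cells (CHO, stable ADRB2 overexpression) incubated 18-20hr at 37C; compounds added from DMSO; agonist mix (1nM isoproterenol, 100uM IBMX, 25uM Ro-20-1724) added; 0.5hr RT; d2-cAMP and anti-cAMP-cryptate added; 1hr RT; 665/615 nm read.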

[16] = target: Beta-2 adrenergic receptor (Homo sapiens) (UniProt P07550); test: Adrenergic beta2 receptor (ADRB2) small molecule agonists, cell-based qHTS assay (AID 1963593); note: potency is the fitted concentration of half-maximal effect
Summary of the method: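 CHO cells stably over-expressing ADRB2 were plated overnight at 37C, then dosed with compounds plus a stimulation mix containing 100uM IBMX and 25uM Ro-20-1724 for 0.5hr at room temperature. cAMP was measured by HTRF competition, 1hr.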

[17] = target: D(2) dopamine receptor (Homo sapiens) (UniProt P14416); test: Dopamine D2 receptor (DRD2) small molecule agonists, cell-based qHTS assay (AID 1963594); note: nearly all actives have a fitted effect of over 35% in size
Chain of D(2) dopamine receptor (Homo sapiens) (P14416 whole entry, looked up): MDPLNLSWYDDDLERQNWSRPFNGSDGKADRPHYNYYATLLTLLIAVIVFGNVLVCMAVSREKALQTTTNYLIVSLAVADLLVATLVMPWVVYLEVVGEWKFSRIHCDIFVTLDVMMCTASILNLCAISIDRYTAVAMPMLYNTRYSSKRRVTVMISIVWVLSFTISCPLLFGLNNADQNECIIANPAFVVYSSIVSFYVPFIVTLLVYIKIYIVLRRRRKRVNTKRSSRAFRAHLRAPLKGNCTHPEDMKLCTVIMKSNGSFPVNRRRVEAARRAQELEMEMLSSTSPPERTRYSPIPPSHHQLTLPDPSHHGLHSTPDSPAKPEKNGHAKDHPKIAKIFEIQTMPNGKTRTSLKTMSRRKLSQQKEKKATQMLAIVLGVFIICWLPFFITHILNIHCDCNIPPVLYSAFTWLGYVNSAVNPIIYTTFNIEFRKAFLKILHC
Summary of the method: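 cAMP accumulation in DRD2-HEK293 cells measured by HTRF after 1 h detection; compounds added 10 min before NKH477 (200nM […]) forskolin-analogue stimulation, 30 min at room temperature, with Ro20-1724 present at 0.1 mM final.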

[18] = target: D(2) dopamine receptor (Homo sapiens) (UniProt P14416); test: Dopamine D2 receptor (DRD2) small molecule antagonists, cell-based qHTS assay (AID 1963595; active = well fitted inhibition curve with a large enough effect in the signal ratio in the repeat runs, with a control signal flat; the % refers to the signal ratio)
Summary of the method: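 Antagonist mode in DRD2-HEK293 cells: after compound addition with 0.1 mM Ro20-1724, cells received quinpirole (12 nM) and NKH477 (200 nM) for 30 min at room temperature; HTRF cAMP read after 1 h detection.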

[19] = p53 small molecule agonists, cell-based qHTS assay with human liver microsomes (AID 1963577)
Summary of the method: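 Cells carrying a p53-responsive bla reporter were rested 5 h (37 C, 5% CO2) before compound transfer. Human liver microsomes plus NADPH, 0.5 mg/mL final apiece, supplied metabolism during the 16 h 37 C exposure.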

[20] = target: 5-hydroxytryptamine receptor 2A (Homo sapiens) (UniProt P28223); test: 5-hydroxytryptamine receptor 2A (HTR2A) small molecule antagonists, cell-based qHTS assay (AID 1963586); note: nearly all actives have a fitted effect of over 45% in size
Summary of the method: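 Antagonist-mode intracellular calcium assay: DOI (4 nM) added after 5 min compound pre-incubation at room temperature to dye-loaded HTR2A-CHO cells. Fluorescence followed for 3 min, sampled every second.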

C#CCN[C@@H]1CCc2ccccc21
Potency [1]: inactive | Potency [2]: inactive | Potency [3]: inactive | outcome [4]: inactive | Potency [5]: inactive | Potency [6]: inactive | Potency [7]: inactive | Potency [8]: inactive | Potency [9]: inactive | Potency [10]: inactive | Potency [11]: inactive | Potency [12]: inactive | Potency [13]: inactive | Potency [14]: inactive | Potency [15]: inactive | Potency [16]: 29.8 µM (active) | Potency [17]: inactive | Potency [18]: inactive

CC(=O)Nc1cc(S(=O)(=O)O)cc2cc(S(=O)(=O)O)c(N=Nc3ccccc3)c(O)c12
Potency [1]: 27.3 µM (active) | Potency [2]: inactive | Potency [3]: inactive | Potency [19]: inactive | Potency [5]: inactive | Potency [6]: inactive | Potency [7]: inactive | Potency [8]: inactive | Potency [9]: inactive | Potency [20]: inactive | Potency [10]: inactive | Potency [11]: inactive | Potency [12]: inactive | Potency [13]: inactive | Potency [17]: inactive

CCC1=C(C)CN(C(=O)NCCc2ccc(S(=O)(=O)NC(=O)NC3CCC(C)CC3)cc2)C1=O (stereo not given)
Potency [1]: inactive | Potency [2]: inactive | Potency [3]: inactive | outcome [4]: inactive | Potency [19]: inactive | Potency [6]: inactive | Potency [7]: inactive | Potency [8]: inactive | Potency [9]: inactive | Potency [15]: inactive | Potency [17]: inactive | Potency [18]: inactive

Cc1cc(CC(=O)O)c(C)n1-c1ccc(Cl)cc1
Potency [1]: inactive | Potency [2]: inactive | Potency [3]: inactive | Potency [19]: inactive | Potency [5]: inactive | Potency [6]: inactive | Potency [7]: inactive | Potency [8]: inactive | Potency [9]: inactive | Potency [20]: inactive | Potency [10]: inactive | Potency [11]: inactive | Potency [12]: inactive | Potency [15]: inactive | Potency [18]: inactive

O=C(CCCl)NCCc1ccccc1
Potency [1]: inactive | Potency [2]: inactive | Potency [3]: inactive | Potency [19]: inactive | Potency [5]: inactive | Potency [6]: inactive | Potency [7]: inactive | Potency [8]: inactive | Potency [9]: inactive | Potency [20]: inactive | Potency [10]: inactive | Potency [11]: inactive | Potency [12]: inactive | Potency [13]: inactive | Potency [14]: inactive | Potency [15]: inactive | Potency [17]: inactive | Potency [18]: inactive

Nc1cc(S(=O)(=O)O)ccc1O
Potency [1]: inactive | Potency [2]: inactive | Potency [3]: inactive | Potency [19]: inactive | Potency [5]: inactive | Potency [6]: inactive | Potency [7]: inactive | Potency [8]: inactive | Potency [9]: inactive | Potency [20]: inactive | Potency [10]: inactive | Potency [11]: inactive | Potency [12]: inactive | Potency [13]: inactive | Potency [14]: inactive | Potency [17]: inactive | Potency [18]: inactive

O=C(O)C[C@H](O)C[C@H](O)/C=C/c1c(C2CC2)nc2ccccc2c1-c1ccc(F)cc1
activity change, negative = cytotoxicity [1]: -15.1% [at 19 µM] | activity, positive = activation [2]: -21.1% [at 19 µM] | activity change [3]: -1.52% [at 11.8 µM, active compounds read high] | activation [19]: -13.7% [at 13.5 µM] | activation [5]: -4.07% [at 13.6 µM] | activity change, negative = cytotoxicity [6]: -1.08% [at 13.5 µM] | activity change, negative = cytotoxicity [7]: 1.65% [at 13.5 µM] | activity change, negative = cytotoxicity [8]: 0.0104% [at 13.5 µM] | activity, negative = inhibition [20]: -9.13% [at 12.7 µM] | activation [10]: -5.4% [at 15.9 µM] | activity, negative = inhibition [11]: 7.39% [at 12.6 µM] | activation [12]: -0.297% [at 15.8 µM] | activation [13]: 0.303% [at 19 µM] | activity change, negative = inhibition [15]: -0.968% [at 19 µM] | activation [17]: -0.0463% [at 19 µM] | activity change, negative = inhibition [18]: 4% [at 18.9 µM]

c1ccc(CCNc2nc(-c3ccccc3)cs2)cc1
Potency [1]: inactive | Potency [2]: 0.596 µM (active) | Potency [3]: inactive | Potency [19]: inactive | Potency [5]: inactive | Potency [6]: inactive | Potency [7]: inactive | Potency [8]: inactive | Potency [9]: inactive | Potency [20]: inactive | Potency [11]: inactive | Potency [12]: inactive | Potency [13]: inactive | Potency [14]: inactive
